TDP1 cell noCPT: qHTS for Inhibitors of human tyrosyl-DNA phosphodiesterase 1 (TDP1): qHTS in cells in absence of CPT. DT40 Tdp1-/- hTDP1 cells, no CPT, ATP luminescence, 48 h. Potency, µM (doses to about 46.2 µM), for the others: at the top dose activity change, negative = growth inhibition, actives largely listed as inhibitors. 420,000 compounds, 15% hits; further: on the % scale 0 is the no-effect control and ±100 the full control effect; nearly all actives have a fitted effect of over 55% in size
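No-CPT arm: Tdp1-/-;hTDP1 DT40 cells (400/well) plus compounds, incubated ≥48 hr at 37 °C. Readout CellTiter-Glo luminescence.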
HepG2 viability: HepG2 cytotoxicity, counter-screen for TGF-b inhibitors; HepG2 CAGA-GFP viability, ATP luminescence, 18 h; Potency, µM (highest dose often 46.1 µM), inactives show top-dose activity change, negative = cytotoxicity, hits mostly cytotoxic; 410,000 compounds, 0.76% hits; AID 588856
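CellTiter-Glo luminescence gave cytotoxicity after 18 hours at 37 degrees C. The cells were HepG2 CAGA-GFP in 1% FBS DMEM, stimulated with 500 pg/mL TGF-beta after compound addition. %Activity was normalised to no-cell wells (complete cell-killing) and DMSO (no toxicity), and curves were fitted and classified.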
HT1080 IDH1KD tx: toxicity to HT-1080 IDH1 knockdown cells (counter line); HT-1080 IDH1 knockdown viability, ATP luminescence, 48 h; Potency, µM (doses to about 46.1 µM), without a hit: top-dose activity, negative = toxicity, hits mostly cytotoxic; 360,000 compounds, 2% hits;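 further: 0% = DMSO wells and -100% = cell-free medium wells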
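Using the IDH1-knockdown HT-1080 line run in the same batch and compound series as the NT line, viability after 48 h at 37 °C was determined by CellTiter-Glo luminescence and expressed as % activity.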
HT1080-NT tox: kills 2HG-producing HT-1080-NT fibrosarcoma cells. AID 686970. HT-1080-NT fibrosarcoma viability, CellTiter-Glo ATP luminescence, 48 h. 360,000 compounds, 1.6% hits. Potency, µM (top dose mostly 46.1 µM), for the others: at the top dose activity, negative = less viability, actives largely listed as cytotoxic;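 further: NT is the 2HG producing partner of a matched IDH1 knockdown line; 0% = DMSO-treated cells and -100% = media-only wells without cells; nearly all actives have a fitted effect of over 55% in size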
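Luminescent CellTiter-Glo readout after 48 hours of compound exposure at 37 degrees C defined viability of HT-1080-NT cells. Activity was normalized to DMSO wells and cell-free media wells; concentration-response curves were fitted and assigned curve classes.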
TGFb inhibitor: inhibitors of TGF-b signaling | HepG2 CAGA-GFP TGF-b/SMAD3 reporter, GFP fluorescence, 18 h; TGF-beta stimulated, 500 pg/mL final | AID 588855 | Potency, µM (highest dose often 46.1 µM), without a hit: at the top dose activity, negative = inhibition, actives largely listed as inhibitors | 410,000 compounds, 1.2% hits; further: on the % scale 0 is the no-effect control and ±100 the full control effect; nearly all actives have a fitted effect of over 65% in size
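HEPG2 CAGA-GFP, 1000 cells/well; 2 h settle, 37 C; cpd via pin tool; TGF-b 500 pg/mL final; 18 h, 37 C; GFP imaging ex488/em500-530; %Activity normalised to -TGF-b and +DMSO controls; CRC fit, curve class.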
DT40 TDP1 CPT: DT40-hTDP1 cell growth loss with CPT. chicken DT40 Tdp1-/-;hTDP1 cells + 20 nM CPT, ATP luminescence, 48 h. Potency, µM (highest dose often 46.2 µM), for the others: top-dose activity change, negative = growth inhibition, most hits filed as inhibitors. 420,000 compounds, 12% hits. AID 686979; further: on the % scale 0 is the no-effect control and ±100 the full control effect; nearly all actives have a fitted effect of over 55% in size
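Chicken DT40 Tdp1-/- cells stably complemented with human TDP1 were seeded at 400 cells/well in medium containing 20 nM camptothecin, exposed to pin-transferred compounds, and grown at 37 °C for at least 48 hr. Viability was read as ATP luminescence.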
An asterisk follows results filed as active; ! = not confirmed by another sample. Most compounds without a hit are left out; they make up all but 17% or so of the library. The call rests on the fitted dose curve; in most records, active means well fitted curve in the direction sought with a large enough effect; inconclusive means small, poorly fitted or top-dose-only effect, or another doubt; inactive means no such curve, though single readings can be large; an effect the other way counts as inactive or inconclusive. Potency means the concentration at half of the fitted maximal effect.

Results for O=C(c1cccc(Cl)c1)N(Cc1cccc(F)c1)C1CCS(=O)(=O)C1 (configuration not stated) ?
TDP1 cell noCPT: -19%; HepG2 viability: -5%; TGFb inhibitor: -29%; DT40 TDP1 CPT: -4%

Results for O=C(Nc1ccccc1Cl)c1ccccc1 ?
TDP1 cell noCPT: -1%; HepG2 viability: 6%; HT1080 IDH1KD tx: 4%; HT1080-NT tox: 27%; TGFb inhibitor: -6%; DT40 TDP1 CPT: 2%

What do the screens show for `O=C(Nc1ccccc1Cl)C(Cl)C(=O)c1ccccc1` (configuration not stated)?
TDP1 cell noCPT: 13µM*; HepG2 viability: 3%; HT1080 IDH1KD tx: 18%; HT1080-NT tox: 12%; TGFb inhibitor: 7%; DT40 TDP1 CPT: 15µM*

Results for CC1CCC(C(C)C)C(OC(=O)Cn2c(-c3ccccc3)[n+](C)c3ccccc32)C1 (configuration not stated) ?
TDP1 cell noCPT: 0.46µM*; HepG2 viability: -53%; HT1080 IDH1KD tx: 9.2µM*; HT1080-NT tox: inconclusive; TGFb inhibitor: 5.6µM*!; DT40 TDP1 CPT: 0.52µM*

Results for Cc1ccc2nc(Cl)c(CNCc3ccccc3)cc2c1 ?
TDP1 cell noCPT: inconclusive; HepG2 viability: 1%; HT1080 IDH1KD tx: 1%; HT1080-NT tox: -2%; TGFb inhibitor: -1%; DT40 TDP1 CPT: inconclusive

What do the screens show for `COc1ccc(N=C2C(=Nc3ccc(OC)cc3)N(c3ccccc3)C(=S)N2C(=O)c2ccc(Cl)cc2)cc1`?
TDP1 cell noCPT: inconclusive; HepG2 viability: -3%; HT1080 IDH1KD tx: -2%; HT1080-NT tox: -4%; TGFb inhibitor: -12%; DT40 TDP1 CPT: -21%

What do the screens show for `Clc1ccc(C2=NNC(=NCC3CCCO3)SC2)cc1` (configuration not stated)?
TDP1 cell noCPT: -27%; HepG2 viability: -18%; HT1080 IDH1KD tx: -29%; HT1080-NT tox: -16%; TGFb inhibitor: -13%; DT40 TDP1 CPT: 6%

Results for O=C1C(Oc2ccccc2)C(c2ccc3c(c2)OCO3)N1CCc1ccc(F)cc1 (configuration not stated) ?
TDP1 cell noCPT: inconclusive; HepG2 viability: 0%; HT1080 IDH1KD tx: -7%; HT1080-NT tox: -6%; TGFb inhibitor: 3%; DT40 TDP1 CPT: -27%

How did O=c1c(S(=O)(=O)c2ccccc2)cn(Cc2cccc(F)c2)c2cc(N3CCOCC3)c(F)cc12 do in these assays?
TDP1 cell noCPT: 23µM*; HepG2 viability: -22%; TGFb inhibitor: -15%; DT40 TDP1 CPT: inconclusive

Results for Cc1cc(C)cc(-c2nnc(SCc3ccc(C(=O)O)cc3)o2)c1 ?
TDP1 cell noCPT: inconclusive; HepG2 viability: 4%; HT1080 IDH1KD tx: -1%; HT1080-NT tox: 2%; TGFb inhibitor: 2%; DT40 TDP1 CPT: inconclusive

Results for Fc1cccc(Cl)c1CNCc1ccccc1Cl ?
TDP1 cell noCPT: inconclusive; HepG2 viability: -10%; HT1080 IDH1KD tx: -2%; HT1080-NT tox: -6%; TGFb inhibitor: 28%; DT40 TDP1 CPT: -25%

Results for CCN1C(=O)[C@H]2[C@@H](c3ccc(-c4ccc(Cl)c(Cl)c4)c(OC)c3)N[C@@](C)(C(=O)OC)[C@H]2C1=O ?
TDP1 cell noCPT: 6.5µM*; HepG2 viability: 8%; HT1080 IDH1KD tx: 2%; HT1080-NT tox: -5%; TGFb inhibitor: 3%; DT40 TDP1 CPT: 4.6µM*

What do the screens show for `CC(=O)CSc1ncnc2sc3c(c12)CCCC3`?
TDP1 cell noCPT: inconclusive; HepG2 viability: -6%; HT1080 IDH1KD tx: -14%; HT1080-NT tox: -17%; TGFb inhibitor: 0%; DT40 TDP1 CPT: -17%

How did CCSc1ncc(/C=N/Nc2ccc([N+](=O)[O-])cc2)n1C do in these assays?
TDP1 cell noCPT: -28%; HepG2 viability: -6%; HT1080 IDH1KD tx: 13µM*; HT1080-NT tox: 13µM*; TGFb inhibitor: inconclusive; DT40 TDP1 CPT: inconclusive

Results for CCCCC[C@@H](/C=C/C1C(=O)C=C[C@H]1C/C=C\CCCC(=O)O)OC(C)=O (some centres not stated) ?
TDP1 cell noCPT: 23µM*; HepG2 viability: -21%; HT1080 IDH1KD tx: 4%; HT1080-NT tox: 8%; TGFb inhibitor: inconclusive; DT40 TDP1 CPT: 21µM*

What do the screens show for `CCCCN(C=O)c1c(CC)nc2ccc(C(=O)NCCCn3ccnc3)cn12`?
TDP1 cell noCPT: -17%; HepG2 viability: 2%; HT1080 IDH1KD tx: 8%; HT1080-NT tox: 21%; TGFb inhibitor: 17%; DT40 TDP1 CPT: -20%

Results for Clc1cccc(Sc2ccc(-c3ccccn3)s2)c1 ?
TDP1 cell noCPT: -16%; HepG2 viability: 0%; HT1080 IDH1KD tx: 3%; HT1080-NT tox: 2%; TGFb inhibitor: -29%; DT40 TDP1 CPT: 2%

What do the screens show for `COc1ccc(-c2cc(=Nc3c(C)n(C)n(-c4ccccc4)c3=O)c3ccccc3o2)cc1`?
TDP1 cell noCPT: 21µM*; HepG2 viability: -27%; HT1080 IDH1KD tx: -21%; HT1080-NT tox: -6%; TGFb inhibitor: -11%; DT40 TDP1 CPT: inconclusive

What do the screens show for `CCCN(CCC)CCNC(=O)CN1C(=O)COc2ccc(S(=O)(=O)N3CCC(C)CC3)cc21`?
HepG2 viability: 1%; TGFb inhibitor: -8%

How did Cc1cccc(S(=O)(=O)Nc2ccc(-c3ccc4nncn4n3)cc2)c1 do in these assays?
TDP1 cell noCPT: inconclusive; HepG2 viability: -4%; HT1080 IDH1KD tx: -3%; HT1080-NT tox: -13%; TGFb inhibitor: 0%; DT40 TDP1 CPT: inconclusive

What do the screens show for `Cc1cccc(NC(=O)Cn2c(=O)n(CC3CCC(C(=O)NCCc4ccccc4)CC3)c(=O)c3ccccc32)c1` (configuration not stated)?
TDP1 cell noCPT: inconclusive; HepG2 viability: 0%; TGFb inhibitor: -17%; DT40 TDP1 CPT: 18µM*

Results for O=C(CCC1N=C2c3ccccc3N=C(SCc3ccccc3Cl)N2C1=O)NCc1cccs1 (configuration not stated) ?
TDP1 cell noCPT: 21µM*; HepG2 viability: 1%; TGFb inhibitor: 12%; DT40 TDP1 CPT: inconclusive

What do the screens show for `COc1cc(OC)c(OC)cc1/C=C/c1ccc2ccccc2n1`?
TDP1 cell noCPT: 14µM*; HepG2 viability: -16%; TGFb inhibitor: 1%; DT40 TDP1 CPT: 11µM*

What do the screens show for `CN(C)c1ccc(/C=C/c2c([N+](=O)[O-])c(=O)n(C)c(=O)n2C)cc1`?
TDP1 cell noCPT: 1%; HepG2 viability: -21%; HT1080 IDH1KD tx: -1%; HT1080-NT tox: -3%; TGFb inhibitor: 0%; DT40 TDP1 CPT: 2%
